The full data set covers some 7,900 targets. This sample favours those with a hit. About 0.6% of all pairs of compound and target were hits. Values without a mark were called inactive.
Legend:
Test in all cases: log2 fold change, soluble protein after heating vs DMSO (PISA); higher = thermal stabilisation; K562 cells, 10 uM, 30 min; active = over 0.2 and 3.5 SD of the protein, either way, in both replicates (recomputed)
saracatinib = compound: CN1CCN(CCOc2cc(OC3CCOCC3)c3c(Nc4c(Cl)ccc5c4OCO5)ncnc3c2)CC1 [saracatinib]
Outline: (§1)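 For each measurement, 10 μM compound was applied for 30 min to K562 cells at 2×10^6 cells/mL. Aliquots were heated for 3 min across 48°C-58°C, pooled, and extracted in PBS with 0.5% NP-40 at 4°C; the supernatant after 21,000xg for 90 min was soluble protein. This was quantified by TMTpro 16plex LC-MS/MS with channel sums equalised, and thermal stability was reported relative to control samples from duplicates, on a log2 fold-change scale.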

sotrastaurin = compound: CN1CCN(c2nc(C3=C(c4c[nH]c5ccccc45)C(=O)NC3=O)c3ccccc3n2)CC1 [sotrastaurin]
Outline: as §1

alvocidib = compound: CN1CC[C@H](c2c(O)cc(O)c3c(=O)cc(-c4ccccc4Cl)oc23)[C@H](O)C1 [alvocidib]
Outline: as §1

Tubastatin A = compound: CN1CCc2c(c3ccccc3n2Cc2ccc(C(=O)NO)cc2)C1 [Tubastatin A]
Outline: as §1

[1] = compound: CNC(=O)C1=CC=CC=C1NC2=NC(=NC=C2Cl)NC3=C(C=C(C=C3)N4CCOCC4)OC
Outline: as §1

defactinib = compound: CNC(=O)c1ccc(Nc2ncc(C(F)(F)F)c(NCc3nccnc3N(C)S(C)(=O)=O)n2)cc1 [defactinib]
Outline: as §1

rucaparib = compound: CNCc1ccc(-c2[nH]c3cc(F)cc4c3c2CCNC4=O)cc1 [rucaparib]
Outline: as §1

[2] = compound: CNc1nc(-c2ccc3c(N)n[nH]c3c2)cc(N2C[C@@H](C(=O)NC3CCCCC3)CC[C@H]2C)n1
Outline: as §1

encorafenib = compound: COC(=O)N[C@@H](C)CNc1nccc(-c2cn(C(C)C)nc2-c2cc(Cl)cc(NS(C)(=O)=O)c2F)n1 [encorafenib]
Outline: as §1

[3] = compound: COC(=O)[C@H](CCSC)NC(=O)C1=C(C=C(C=C1)NC[C@H](CS)N)C2=CC=CC=C2
Outline: as §1

[4] = compound: COC1=CC=C(C=C1)CN2C=CC3=C2C=C(C=C3)C(=O)NO
Outline: as §1

filanesib = compound: CON(C)C(=O)N1N=C(c2cc(F)ccc2F)S[C@@]1(CCCN)c1ccccc1 [filanesib]
Outline: as §1

zotarolimus = compound: CO[C@H]1C[C@@H]2CC[C@@H](C)[C@@](O)(O2)C(=O)C(=O)N2CCCC[C@H]2C(=O)O[C@H]([C@H](C)C[C@@H]2CC[C@H](n3cnnn3)[C@H](OC)C2)CC(=O)[C@H](C)/C=C(\C)[C@@H](O)[C@@H](OC)C(=O)[C@H](C)C[C@H](C)/C=C/C=C/C=C/1C [zotarolimus]
Outline: as §1

idasanutlin = compound: COc1cc(C(=O)O)ccc1NC(=O)[C@@H]1N[C@@H](CC(C)(C)C)[C@](C#N)(c2ccc(Cl)cc2F)[C@H]1c1cccc(Cl)c1F [idasanutlin]
Outline: as §1

alisertib = compound: COc1cc(Nc2ncc3c(n2)-c2ccc(Cl)cc2C(c2c(F)cccc2OC)=NC3)ccc1C(=O)O [alisertib]
Outline: as §1

[5] = compound: COc1cc2nc(-c3cc(F)ccc3O)nc(N[C@@H]3CNC[C@H]3C(C)(C)O)c2cc1OC
Outline: as §1

gefitinib = compound: COc1cc2ncnc(Nc3ccc(F)c(Cl)c3)c2cc1OCCCN1CCOCC1 [gefitinib]
Outline: as §1

[6] = compound: COc1cccc2cc(-c3nc([C@H]4CC[C@H](C(=O)O)CC4)n4ncnc(N)c34)[nH]c12
Outline: as §1

lapatinib = compound: CS(=O)(=O)CCNCc1ccc(-c2ccc3ncnc(Nc4ccc(OCc5cccc(F)c5)c(Cl)c4)c3c2)o1 [lapatinib]
Outline: as §1

pictilisib = compound: CS(=O)(=O)N1CCN(Cc2cc3nc(-c4cccc5[nH]ncc45)nc(N4CCOCC4)c3s2)CC1 [pictilisib]
Outline: as §1

UniProt Q9ULX3, sequence (Q9ULX3 whole entry, looked up): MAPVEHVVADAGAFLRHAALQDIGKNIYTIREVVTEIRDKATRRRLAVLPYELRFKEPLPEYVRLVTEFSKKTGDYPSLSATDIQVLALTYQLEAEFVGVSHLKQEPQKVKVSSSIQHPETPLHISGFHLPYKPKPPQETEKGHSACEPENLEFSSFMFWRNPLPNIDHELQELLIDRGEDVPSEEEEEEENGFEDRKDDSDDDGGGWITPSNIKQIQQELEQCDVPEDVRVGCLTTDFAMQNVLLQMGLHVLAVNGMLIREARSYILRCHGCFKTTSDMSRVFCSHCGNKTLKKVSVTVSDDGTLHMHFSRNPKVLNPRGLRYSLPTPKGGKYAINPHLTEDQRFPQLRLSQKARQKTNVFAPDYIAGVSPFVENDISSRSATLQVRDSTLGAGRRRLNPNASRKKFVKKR
UniProt Q16621, sequence (Q16621 whole entry, looked up): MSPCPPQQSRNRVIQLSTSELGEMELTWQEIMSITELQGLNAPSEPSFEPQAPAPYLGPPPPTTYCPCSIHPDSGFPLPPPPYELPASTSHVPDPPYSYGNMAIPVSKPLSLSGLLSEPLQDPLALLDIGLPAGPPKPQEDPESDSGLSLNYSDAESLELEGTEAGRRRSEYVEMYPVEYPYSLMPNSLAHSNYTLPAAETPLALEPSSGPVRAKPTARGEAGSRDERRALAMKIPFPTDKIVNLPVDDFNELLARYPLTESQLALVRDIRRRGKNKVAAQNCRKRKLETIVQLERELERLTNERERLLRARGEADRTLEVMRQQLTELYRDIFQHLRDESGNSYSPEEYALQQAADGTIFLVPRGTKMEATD
UniProt P68402, sequence (P68402 whole entry, looked up): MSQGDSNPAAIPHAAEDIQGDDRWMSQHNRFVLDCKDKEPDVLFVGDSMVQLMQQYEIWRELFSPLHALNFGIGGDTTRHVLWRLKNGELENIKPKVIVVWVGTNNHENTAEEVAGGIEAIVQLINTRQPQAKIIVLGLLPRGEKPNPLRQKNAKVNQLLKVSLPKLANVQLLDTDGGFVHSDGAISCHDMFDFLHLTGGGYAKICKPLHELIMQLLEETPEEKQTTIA
UniProt P51956, sequence (P51956 whole entry, looked up): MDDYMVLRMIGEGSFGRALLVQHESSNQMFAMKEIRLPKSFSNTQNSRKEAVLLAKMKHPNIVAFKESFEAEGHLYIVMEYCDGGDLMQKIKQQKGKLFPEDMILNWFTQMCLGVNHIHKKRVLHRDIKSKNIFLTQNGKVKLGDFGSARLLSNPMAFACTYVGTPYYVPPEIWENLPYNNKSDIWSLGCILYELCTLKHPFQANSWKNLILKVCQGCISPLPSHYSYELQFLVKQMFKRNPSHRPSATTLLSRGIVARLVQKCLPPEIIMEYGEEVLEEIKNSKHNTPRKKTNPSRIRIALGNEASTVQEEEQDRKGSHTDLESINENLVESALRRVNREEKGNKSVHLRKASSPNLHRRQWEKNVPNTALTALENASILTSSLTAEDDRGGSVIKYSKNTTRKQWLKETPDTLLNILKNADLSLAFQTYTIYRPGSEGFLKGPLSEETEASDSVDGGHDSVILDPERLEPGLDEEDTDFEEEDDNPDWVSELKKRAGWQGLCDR
UniProt Q96DE0, sequence (Q96DE0 whole entry, looked up): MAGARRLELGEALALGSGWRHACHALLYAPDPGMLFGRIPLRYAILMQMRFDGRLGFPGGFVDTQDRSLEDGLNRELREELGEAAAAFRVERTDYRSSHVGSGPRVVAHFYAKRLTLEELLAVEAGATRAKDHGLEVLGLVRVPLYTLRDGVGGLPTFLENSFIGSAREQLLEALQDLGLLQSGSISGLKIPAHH
UniProt Q86WQ0, sequence (Q86WQ0 whole entry, looked up): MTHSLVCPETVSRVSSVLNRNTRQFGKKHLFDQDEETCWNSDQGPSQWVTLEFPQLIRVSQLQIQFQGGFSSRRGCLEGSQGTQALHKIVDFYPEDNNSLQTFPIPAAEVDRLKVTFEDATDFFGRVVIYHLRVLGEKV

| Target | log2 fold change (saracatinib) | log2 fold change (sotrastaurin) | log2 fold change (alvocidib) | log2 fold change (Tubastatin A) | log2 fold change [1] | log2 fold change (defactinib) | log2 fold change (rucaparib) | log2 fold change [2] | log2 fold change (encorafenib) | log2 fold change [3] | log2 fold change [4] | log2 fold change (filanesib) | log2 fold change (zotarolimus) | log2 fold change (idasanutlin) | log2 fold change (alisertib) | log2 fold change [5] | log2 fold change (gefitinib) | log2 fold change [6] | log2 fold change (lapatinib) | log2 fold change (pictilisib) |
| --- | --- | --- | --- | --- | --- | --- | --- | --- | --- | --- | --- | --- | --- | --- | --- | --- | --- | --- | --- | --- |
| NEK3 (UniProt P51956) | 0.022 | -0.125 | -0.169 | -0.194 | -0.027 | -0.182 | -0.013 | 0.007 | 0 | 0.036 | 0.058 | -0.297 | 0.217 | 0.116 | 0.074 | 0.07 | 0.086 | -0.196 | 0.061 | 0.161 |
| NR2C2AP isoform 2 (UniProt Q86WQ0) | 0.086 | 0.018 | -0.089 | 0.099 | 0.027 | -0.106 | -0.031 | 0.073 | -0.048 | -0.115 | 0.101 | 0.01 | -0.014 | -0.062 | -0.066 | -0.034 | -0.01 | 0.093 | -0.011 | 0.08 |
| NOB1 (UniProt Q9ULX3) | -0.022 | -0.092 | 0 | 0.045 | -0.047 | -0.009 | 0.141 | 0.103 | 0.007 | 0 | 0.16 | 0.001 | 0.026 | 0.068 | -0.14 | 0.044 | 0.01 | -0.13 | 0.045 | -0.042 |
| MTOR (UniProt P42345) | -0.076 | 0.088 | -0.101 | 0.002 | -0.005 | -0.09 | 0 | -0.009 | 0.041 | -0.02 | 0.002 | -0.112 | -0.308 (active) | -0.09 | -0.017 | -0.012 | -0.018 | -0.019 | 0.014 | 0.019 |
| PAFAH1B2 (UniProt P68402) | -0.016 | 0.097 | 0.031 | -0.058 | -0.029 | 0.022 | 0.037 | 0.078 | -0.006 | -0.026 | 0.044 | -0.074 | 0.007 | 0.082 | 0.02 | -0.071 | 0.086 | 0.033 | 0.029 | -0.28 |
| NUDT1 (UniProt P36639) | 0.068 | 0.043 | -0.038 | 0.193 | 0.05 | 0.019 | 0.416 | 0.196 | -0.03 | -0.074 | 0.043 | -0.06 | -0.068 | -0.169 | -0.017 | 0.11 | 0.354 | -0.046 | -0.016 | -0.01 |
| NUDT16 (UniProt Q96DE0) | 0.063 | -0.031 | -0.075 | 0.009 | -0.057 | -0.024 | 0.009 | -0.004 | -0.017 | -0.05 | -0.033 | -0.018 | 0.1 | -0.01 | -0.168 | 0.025 | 0.005 | 0.112 | 0.054 | 0.045 |
| NFE2 (UniProt Q16621) | 0.011 | -0.096 | -0.182 | 0.093 | -0.025 | -0.037 | -0.075 | -0.065 | 0.018 | -0.06 | 0.135 | 0 | 0.146 | 0.023 | -0.056 | -0.032 | -0.008 | 0.014 | 0.007 | 0.05 |
